Among the data in article PMC5869772, “Quantitative profiling of BATF family proteins/JUNB/IRF hetero-trimers using Spec-seq” are binding signal values, retold here.

The assay concerns the target T1, BATF3;JUNB (human;human, UniProt Q9NR55;P17275 1-127;148-347, |).
T1 sequence 1: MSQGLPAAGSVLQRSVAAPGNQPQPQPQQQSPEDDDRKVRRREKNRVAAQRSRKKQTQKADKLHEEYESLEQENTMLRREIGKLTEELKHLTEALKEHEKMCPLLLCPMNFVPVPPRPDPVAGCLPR
T1 sequence 2: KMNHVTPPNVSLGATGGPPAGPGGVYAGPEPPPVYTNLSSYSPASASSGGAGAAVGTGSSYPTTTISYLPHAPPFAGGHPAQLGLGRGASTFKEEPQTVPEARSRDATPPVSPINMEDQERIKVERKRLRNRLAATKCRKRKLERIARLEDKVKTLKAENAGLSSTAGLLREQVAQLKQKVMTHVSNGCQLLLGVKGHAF
Kind of assay: Spec-seq (EMSA and sequencing of bound and unbound bands); 100 nM BATFx-JUNB, 1 uM dsDNA library, 50 mM K acetate, 20 mM Tris-acetate, 10 mM Mg acetate, 100 ug/ml BSA, pH 7.9, 10% glycerol, 30 min on ice; native 9% PAGE at 4 C; low values mean tight binding. The note with it: protein: recombinant;recombinant; tags: N-terminal mCherry-TEV, cleaved off;C-terminal 6His; copies: 1;1; dsDNA, one strand shown. Put shortly:
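The protein, at 100 nM, was incubated with 1 μM double-stranded degenerate DNA library for 30 min on ice in NEB Cutsmart buffer with 10% glycerol, then resolved by native 9% PAGE at 4 °C. Excised bound and unbound bands were PCR-barcoded and Illumina-sequenced, and each sequence's relative binding energy in kT is −ln of its bound/unbound read-count ratio.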
Regarding “GATAGTCTCATTTTCACCCCGTGAAATGAGTCCTTTGTTCCATTACAGTATCTGT”, the binding signal stood at 0.708 kT.
The value for “GATAGTCTCATTTTCACCCCGTGAAAGGACTCATTTGTTCCATTACAGTATCTGT” was 0.665 kT.
The value for “GATAGTCTCATTTTCACCCCGTGAAATGAGGCAGTTGTTCCATTACAGTATCTGT” was 1.27 kT.
The value for “GATAGTCTCATTTTCACCCCGTGAAATGAGGCAATTGTTCCATTACAGTATCTGT” was 0.808 kT; that for “GATAGTCTCATTTTCACCCCGTGAAAGTGGGTCATTGTTCCATTACAGTATCTGT” was 0.613 kT; that for “GATAGTCTCATTTTCACCCCGTGAAAAGAGTCATTTGTTCCATTACAGTATCTGT” was 0.137 kT.
As for “GATAGTCTCATTTTCACCCCGTGAAATGACTCGCTTGTTCCATTACAGTATCTGT”, the binding signal is 0.378 kT.
For “GATAGTCTCATTTTCACCCCGTGAAAACGAGTCATTGTTCCATTACAGTATCTGT” the value was -0.328 kT; for “GATAGTCTCATTTTCACCCCGTGAAATGATGTCATTGTTCCATTACAGTATCTGT”, -1.63 kT; for “GATAGTCTCATTTTCACCCCGTGAAATGACGTTATTGTTCCATTACAGTATCTGT”, -0.68 kT.
The value for “GATAGTCTCATTTTCACCCCGTGAAATGAGGTCATTGTTCCATTACAGTATCTGT” was -1.09 kT.
For “GATAGTCTCATTTTCACCCCGTGAAAAGGAGTCATTGTTCCATTACAGTATCTGT” the value was 0.185 kT; for “GATAGTCTCATTTTCACCCCGTGAAAATGCGTCATTGTTCCATTACAGTATCTGT”, -1.11 kT.
On to “GATAGTCTCATTTTCACCCCGTGAAATGACACACTTGTTCCATTACAGTATCTGT”, for which the binding signal is 0.362 kT.
The value for “GATAGTCTCATTTTCACCCCGTGAAATTGCGTCATTGTTCCATTACAGTATCTGT” was -1.72 kT; that for “GATAGTCTCATTTTCACCCCGTGAAATGAGTTACTTGTTCCATTACAGTATCTGT” was 0.809 kT.
For “GATAGTCTCATTTTCACCCCGTGAAATGAGTCTGTTGTTCCATTACAGTATCTGT” the value was 0.723 kT; for “GATAGTCTCATTTTCACCCCGTGAAATGTGTCATTTGTTCCATTACAGTATCTGT”, -0.44 kT.
